In PubChem BioAssay (EPA / NIEHS):
Active and inactive are the calls of the source. The calls were made as follows: active = hit-call score of the fitted dose curve at least 0.9, where 1 is the maximum; inactive = score below 0.9.

Read-out: Epidermal growth factor receptor (EGFR), EGFR (gene 1956)
Test: BSK_hDFCGF_EGFR: BioMAP Diversity Plus: hDFCGF Assay for Epidermal growth factor receptor (EGFR) Biomarker Activity (AID 2283057)
Conditions: primary human foreskin fibroblasts; actives raise or lower the signal
Summary of the method: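 Measured by ELISA: EGFR levels on primary human foreskin fibroblasts 24 h after chemical treatment, analysed relative to DMSO with bidirectional fitting.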

Row | Structure (SMILES) | outcome | AC50
1 | CC1(C)CCC(=Cc2ccc(Cl)cc2)C1(O)Cn1cncn1 (stereo unspecified) | inactive | –
2 | CC1(C)C(C(=O)OC(C#N)c2cccc(Oc3ccccc3)c2)C1(C)C (stereo unspecified) | inactive | –
3 | CCOP(=O)(OCC)Oc1nc(Cl)c(Cl)cc1Cl | inactive | –
4 | CCSC(=O)N1CCCCCC1 | inactive | –
5 | CCCN(CC)CC1COC2(CCC(C(C)(C)C)CC2)O1 (stereo unspecified) | inactive | –
6 | COCC(=O)N(c1c(C)cccc1C)C(C)C(=O)OC (stereo unspecified) | inactive | –
7 | Clc1cccc(C(Cl)(Cl)Cl)n1 | inactive | –
8 | CC1(C)C(C=C(Cl)Cl)C1C(=O)OC(C#N)c1cccc(Oc2ccccc2)c1 (stereo unspecified) | inactive | –
9 | Nc1c(Cl)c(Cl)nc(C(=O)O)c1Cl | inactive | –
10 | CC(C)(C)C(=O)C(Oc1ccc(Cl)cc1)n1cncn1 (stereo unspecified) | inactive | –
11 | CCOc1nc(F)cc2nc(S(=O)(=O)Nc3c(Cl)cccc3Cl)nn12 | inactive | –
12 | C=C(C)CN(CC)c1c([N+](=O)[O-])cc(C(F)(F)F)cc1[N+](=O)[O-] | inactive | –
13 | N#Cc1c[nH]cc1-c1cccc2c1OC(F)(F)O2 | inactive | –
14 | CS(=O)(=O)c1ccc(C(=O)C2C(=O)CCCC2=O)c([N+](=O)[O-])c1 | inactive | –
15 | COC(=O)c1c(C(F)F)nc(C(F)(F)F)c(C2=NCCS2)c1CC(C)C | inactive | –
16 | CCNP(=S)(OC)O/C(C)=C/C(=O)OC(C)C (stereo unspecified) | inactive | –
17 | CC(C)Oc1cccc(NC(=O)c2ccccc2C(F)(F)F)c1 | inactive | –
18 | CS(=O)(=O)c1cc(C(F)(F)F)ccc1C(=O)c1cnoc1C1CC1 | inactive | –

Row | Structure (SMILES) | outcome | AC50
19 | CCC(C)n1c(=O)[nH]c(C)c(Br)c1=O (stereo unspecified) | inactive | –
20 | CCOC(=O)C(C)OC(=O)c1cc(Oc2ccc(C(F)(F)F)cc2Cl)ccc1[N+](=O)[O-] (stereo unspecified) | inactive | –
21 | COc1cc(Cl)c(OC)cc1Cl | inactive | –
22 | Cc1nc(N(C)C)nc(OC(=O)N(C)C)c1C | inactive | –
23 | CCCCOCN(C(=O)CCl)c1c(CC)cccc1CC | – | 33.3 µM (active)
24 | COc1cc(OC)nc(NC(=O)NS(=O)(=O)c2ncccc2OCC(F)(F)F)n1 | inactive | –
25 | CC(C)=CC1C(C(=O)OCc2coc(Cc3ccccc3)c2)C1(C)C (stereo unspecified) | inactive | –
26 | Nc1c(Cl)c(F)nc(OCC(=O)O)c1Cl | inactive | –
27 | CC(C)N1C(=O)N(c2ccccc2)CSC1=NC(C)(C)C | inactive | –
28 | O=C1C2CC=CCC2C(=O)N1SC(Cl)(Cl)Cl (stereo unspecified) | – | 5.78 µM (active)
29 | N#Cc1c(Cl)cccc1Cl | inactive | –
30 | CNC(=O)N(C)c1nnc(C(C)(C)C)s1 | inactive | –
31 | CCOc1nc(C(Cl)(Cl)Cl)ns1 | inactive | –
32 | Cc1ccc(N=CN(C)C=Nc2ccc(C)cc2C)c(C)c1 | inactive | –
33 | OC(c1ccc(Cl)cc1)(c1ccc(Cl)cc1)C(Cl)(Cl)Cl | inactive | –
34 | COP(=S)(OC)SCn1nnc2ccccc2c1=O | inactive | –
35 | COc1ccc(-c2ccccc2)cc1NNC(=O)OC(C)C | inactive | –
36 | Cc1cnc(C2=NC(C)(C(C)C)C(=O)N2)c(C(=O)O)c1 (stereo unspecified) | inactive | –
